Measurements published in publication PMC5540273 (PLoS ONE, 2017).

How the values were obtained:
Conditions in all cases: concentration: 1 μM,replicates: in singlicate; n = 1
MAPKAPK5 = tested on: MAPKAPK5
MARK1 = tested on: MARK1
MARK2 = tested on: MARK2
MARK3 = tested on: MARK3
MARK4 = tested on: MARK4
MAST1 = tested on: MAST1
MEK1 = tested on: T1, MEK1
T1 construct: gene MAP2K1

MEK2 = tested on: T2, MEK2
T2 construct: gene MAP2K2

MEK3 = tested on: T3, MEK3
T3 construct: gene MAP2K3

MEK4 = tested on: T4, MEK4
T4 construct: gene MAP2K4

MEK5 = tested on: T5, MEK5
T5 construct: gene MAP2K5

MEK6 = tested on: T6, MEK6
T6 construct: gene MAP2K6

MELK = tested on: MELK
MERTK = tested on: MERTK
MET = tested on: MET
MINK = tested on: T7, MINK
T7 construct: gene MINK1

MKK7 = tested on: MKK7
MKNK1 = tested on: MKNK1
MKNK2 = tested on: MKNK2
MLCK = tested on: T8, MLCK
T8 construct: gene MYLK3
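Note: KINOMEscan kinase panel screen.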

| Compound | %Inh (MAPKAPK5) [%] | %Inh (MARK1) [%] | %Inh (MARK2) [%] | %Inh (MARK3) [%] | %Inh (MARK4) [%] | %Inh (MAST1) [%] | %Inh (MEK1) [%] | %Inh (MEK2) [%] | %Inh (MEK3) [%] | %Inh (MEK4) [%] | %Inh (MEK5) [%] | %Inh (MEK6) [%] | %Inh (MELK) [%] | %Inh (MERTK) [%] | %Inh (MET) [%] | %Inh (MINK) [%] | %Inh (MKK7) [%] | %Inh (MKNK1) [%] | %Inh (MKNK2) [%] | %Inh (MLCK) [%] |
| --- | --- | --- | --- | --- | --- | --- | --- | --- | --- | --- | --- | --- | --- | --- | --- | --- | --- | --- | --- | --- |
| CNC(=O)c1ccccc1Nc1nc(Nc2cccc(CS(C)(=O)=O)c2)ncc1C.O=CO [GSK1520489] | 0 | 71 | 87 | 72 | 92.3 | 5 | 94.5 | 91.1 | 69 | 56 | 99.9 | 39 | 94.6 | 100 | 97.3 | 58 | 0 | 0 | 50 | 41 |
| O=C(NCC1CC1)c1ccc(-c2cc(C(=O)NC3CC3)ccc2F)cc1 [GW810445] | 0 | 0 | 0 | 0 | 2 | 36 | 2 | 13 | 0 | 0 | 0 | 5 | 17 | 0 | 0 | 0 | 8 | 3 | 0 | 0 |
| CC(=O)Nc1nc2cnc(Nc3cc(NC(=O)c4cccc(CC(C)(C)C#N)c4)ccc3C)nc2s1 | 14 | 8 | 3 | 0 | 8 | 53 | 6 | 6 | 0 | 25 | 46 | 0 | 8 | 31 | 7 | 3 | 0 | 0 | 41 | 0 |
| COC(=O)c1cccc(NC(=O)NC2CCN(c3ccnc(NCc4ccc(F)cc4)n3)CC2)c1 [GSK1379860] | 0 | 0 | 0 | 0 | 0 | 0 | 0 | 0 | 0 | 0 | 8 | 0 | 0 | 0 | 0 | 0 | 45 | 0 | 9 | 0 |
| C[C@@H]1CCN(C(=O)N2CCCC2)C[C@@H]1N(C)c1ncnc2[nH]ccc12 | 8 | 0 | 50 | 46 | 5 | 0 | 18 | 0 | 29 | 13 | 38 | 20 | 13 | 0 | 0 | 30 | 0 | 0 | 58 | 0 |
| CS(=O)(=O)Nc1ccc(-c2ccnc3[nH]ccc23)cc1 [GSK993273] | 0 | 0 | 0 | 0 | 6 | 0 | 60 | 71 | 43 | 67 | 67 | 16 | 51 | 56 | 2 | 23 | 0 | 72 | 95.9 | 15 |
| C[C@@H](Oc1cc(-n2cnc3cc(-c4ccncc4)ccc32)sc1C(N)=O)c1ccccc1Cl [GSK479719] | 0 | 0 | 100 | 1 | 12 | 0 | 0 | 0 | 0 | 37 | 21 | 0 | 0 | 86 | 52 | 0 | 0 | 0 | 28 | 0 |
| N#Cc1cccc(C(=O)NC2CCN(c3ccnc(Nc4ccc(F)cc4)n3)C2)c1 (stereo not drawn) [GSK1379708] | 0 | 0 | 0 | 0 | 16 | 0 | 0 | 0 | 0 | 17 | 12 | 0 | 0 | 49 | 18 | 0 | 0 | 0 | 0 | 0 |
| CN1CCN(CCCNc2nccc(-c3c(-c4ccc(F)cc4)nn4cc(C(N)=O)ccc34)n2)CC1 [GW622475] | 0 | 9 | 15 | 0 | 21 | 0 | 0 | 18 | 0 | 12 | 42 | 0 | 91.9 | 49 | 32 | 71 | 0 | 10 | 0 | 0 |
| C[C@@H]1CNc2c(sc3ccc4nc(-c5ccncc5)ccc4c23)C(=O)N1 | 100 | 0 | 0 | 0 | 0 | 12 | 0 | 0 | 13 | 0 | 33 | 0 | 0 | 100 | 50 | 28 | 0 | 0 | 21 | 54 |
| O=C(NOCC1CC1)c1cc(Br)c(F)c(F)c1Nc1ccc(I)cc1Cl | 0 | 0 | 13 | 0 | 0 | 0 | 31 | 58 | 15 | 0 | 20 | 0 | 0 | 0 | 0 | 9 | 0 | 10 | 5 | 0 |
| COc1cccc(OC)c1C(=O)Nc1cccc(-c2nn3ccccc3c2-c2ccnc(Nc3cccc(F)c3)n2)c1 [GSK361065] | 8 | 17 | 8 | 7 | 14 | 9 | 28 | 41 | 30 | 0 | 93.2 | 3 | 0 | 50 | 34 | 0 | 0 | 0 | 0 | 2 |
| CSc1nccc(-c2c(-c3ccc(F)cc3)ncn2CCCN2CCOCC2)n1.Cl [SB-217146] | 0 | 15 | 0 | 40 | 20 | 6 | 30 | 43 | 33 | 16 | 36 | 15 | 0 | 5 | 0 | 26 | 0 | 0 | 0 | 0 |
| CC(C)S(=O)(=O)N1CCN(Cc2ccc3c(c2)nc(NC(=O)c2ccsc2)n3C[C@H](O)c2ccccc2)CC1 [GW635815] | 0 | 6 | 34 | 43 | 18 | 0 | 0 | 0 | 0 | 9 | 91.9 | 0 | 28 | 83 | 20 | 60 | 0 | 7 | 0 | 0 |
| Cc1ccc(Nc2ccnc(Nc3ccc4c(c3)CS(=O)(=O)C4)n2)cc1O.Cl [GW579362] | 0 | 0 | 17 | 0 | 5 | 0 | 84 | 62 | 92 | 90.9 | 99.8 | 46 | 0 | 99.5 | 80 | 64 | 0 | 43 | 94.5 | 0 |
| FC(F)(F)c1cc(Br)cc(Nc2nccc(-c3cnn4ncccc34)n2)c1 [GW810578] | 0 | 0 | 0 | 0 | 0 | 45 | 3 | 14 | 90.3 | 21 | 35 | 12 | 7 | 14 | 0 | 3 | 0 | 19 | 0 | 32 |
| Cc1n[nH]c2cc(Nc3ccnc(Nc4cccc(CN5CCOCC5)c4)n3)ccc12 [GW682569] | 0 | 4 | 9 | 0 | 0 | 16 | 14 | 0 | 11 | 16 | 98.6 | 0 | 0 | 85 | 14 | 22 | 0 | 23 | 67 | 0 |
| Cn1ccc2ncnc(Oc3ccc(NC(=O)Nc4cnn(C(C)(C)C)c4)c(Cl)c3)c21 | 0 | 10 | 6 | 0 | 16 | 0 | 0 | 15 | 3 | 0 | 18 | 0 | 16 | 65 | 35 | 70 | 0 | 4 | 78 | 0 |
| C[C@@H](Oc1cc(-n2cnc3cc(-c4cnn(C)c4)ccc32)sc1C(N)=O)c1ccccc1Cl [GSK580432] | 0 | 63 | 61 | 82 | 59 | 0 | 0 | 0 | 0 | 18 | 42 | 15 | 15 | 100 | 69 | 40 | 0 | 2 | 20 | 10 |
| Cc1nnc(-c2ccc3occ(-c4ccc(S(C)=O)cc4)c3n2)o1 (stereo not drawn) | 0 | 0 | 0 | 0 | 0 | 0 | 0 | 0 | 0 | 0 | 0 | 0 | 0 | 0 | 0 | 0 | 0 | 0 | 0 | 0 |
| COc1cccc(CNC(=O)NC2CCN(c3ccnc(Nc4cc(OC)c(OC)c(OC)c4)n3)C2)c1 (stereo not drawn) [GSK1379765] | 0 | 0 | 0 | 0 | 1 | 0 | 17 | 5 | 15 | 25 | 99.9 | 0 | 15 | 17 | 26 | 12 | 0 | 21 | 39 | 6 |
